Data taken from PubChem BioAssay.
Values without a mark were called inactive. The source made the active and inactive calls.

Each molecule was assayed against Homeobox protein Hox-A13 (Mus musculus) (UniProt Q62424) (assay: disruptors of Hoxa13 oligonucleotide interaction – biochemical, fluorescence polarization, labeled oligonucleotide, primary screen (AID 1185)). Conditions: Hoxa13:DNA binding, 15 min, higher = more signal, called active from +8 up or from −8 down.
Chain of Homeobox protein Hox-A13 (Mus musculus) (Q62424 whole entry, looked up): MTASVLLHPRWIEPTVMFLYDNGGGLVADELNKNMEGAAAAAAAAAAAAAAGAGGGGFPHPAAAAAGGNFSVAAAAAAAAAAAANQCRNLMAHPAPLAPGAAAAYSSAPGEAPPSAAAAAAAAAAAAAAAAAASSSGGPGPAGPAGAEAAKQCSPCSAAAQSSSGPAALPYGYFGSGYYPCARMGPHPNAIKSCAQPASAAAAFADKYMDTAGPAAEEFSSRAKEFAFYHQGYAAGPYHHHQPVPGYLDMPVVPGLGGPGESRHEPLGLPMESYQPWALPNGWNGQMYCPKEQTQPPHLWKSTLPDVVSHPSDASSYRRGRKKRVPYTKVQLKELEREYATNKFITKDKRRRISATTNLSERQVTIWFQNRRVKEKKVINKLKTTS

Structure (SMILES) | z-score
O=C1OCCC/C=C\[C@H]2OC34C=CCN(Cc5ccccc5)C(=O)[C@H]3N(CCCCCO)C(=O)[C@@H]4C12 (stereo not given in full) | -5.04
CO[C@H]1O[C@H](CO)[C@@H](OC(=O)Nc2ccc(C(F)(F)F)cc2)[C@H](OC(=O)Nc2ccccc2-c2ccccc2)[C@H]1OC(=O)Nc1ccccc1-c1ccccc1 | -3.72
COCCOC(=O)N1C(=O)[C@@]2(c3cc(C#CCCO)ccc31)[C@H](C(=O)N1CCN(c3ncccn3)CC1)[C@H]1C(=O)O[C@H](c3ccccc3)[C@H](c3ccccc3)N1[C@@H]2c1ccc(O)cc1 | -2.3
[N-]=[N+]=NCc1ccccc1[C@H]1OC(c2ccc(OCCCO)cc2)=N[C@@]1(Cc1ccccc1)C(=O)N1CCOCC1 | -3.37
C=CCC(OC(C)=O)[C@@H]1[C@@H](N(Cc2ccc(-c3ccccc3)cc2)C(=O)c2ccc(C)cc2)c2cc(OCCCO)ccc2N1C(=O)c1ccc2ccccc2c1 (stereo not given in full) | -0.819
CCCCC(O)C1C=CC2C(=O)N(C)C(=O)C2N1Nc1ccccc1 (stereo not given) | -4.23
COCCOC(=O)N1C(=O)[C@@]2(c3cc(C#CCC(C(=O)OC)C(=O)OC)ccc31)[C@H](C(=O)N1CCCCCCC1)[C@H]1C(=O)O[C@H](c3ccccc3)[C@H](c3ccccc3)N1[C@@H]2c1ccccc1OCCO | 4.77
COC(=O)[C@@]1(Cc2ccccc2)[C@H]2c3cc(C(=O)N4CCCC4)n(Cc4ccc(C(F)(F)F)nc4)c3C[C@H]2CN1C(=O)c1ccccc1 | -3.13
CN1C(=O)[C@]2(CCS(=O)(=O)c3ccccc3)N=C(c3ccc(OCCCO)cc3)O[C@@H]2c2ccccc21 | -5.03
C=CCC(OC(C)=O)[C@@H]1[C@@H](N(Cc2cccc3ccccc23)C(=O)c2cccc3ccccc23)c2cc(OCCCO)ccc2N1C(=O)Cc1ccc2ccccc2c1 (stereo not given in full) | -2.12
CCCCNC(=O)c1ccc(C#C[Si](C)(C)C)c(OC(C)=O)c1 | -4.82
CCOC(=O)C1=CC[C@@H](c2ccccc2Cl)N(S(=O)(=O)c2ccc(C)cc2)[C@H]1c1cccc(OC)c1 | -1.18
Cc1ccc(F)cc1S(=O)(=O)N[C@@H]1CCN(Cc2ccc3c(c2)OCO3)C1 | -3.75
C#CCN(C/C=C/c1ccccc1)[C@H](CO[Si](C)(C)C(C)(C)C)c1ccccc1 | -0.229
N[C@@H](Cc1ccccc1)Cn1cc(C2(O)CCCCC2)nn1 | -3.59
COCCOC(=O)N1C(=O)[C@@]2(c3cc(C#CCC(C(=O)OC)C(=O)OC)ccc31)[C@H](c1ccc(OCCO)cc1)N1[C@H](c3ccccc3)[C@H](c3ccccc3)OC(=O)[C@H]1[C@@H]2C(=O)N1CCCCCCC1 | -15.5 (active)
COc1ccc(NC(=O)O[C@H]2[C@H](OC(=O)Nc3ccc4c(c3)OCO4)[C@H](OC(=O)Nc3ccc4c(c3)OCO4)[C@@H](OC)O[C@@H]2CO)cc1 | -4.94
COc1ccc(NN2C(C(O)c3cc(C(F)(F)F)cc(C(F)(F)F)c3)C=CC3C(=O)N(C4CCCCC4)C(=O)C32)cc1 (stereo not given) | -3.31

Structure (SMILES) | z-score
COCCOC(=O)N1C(=O)[C@@]2(c3cc(C#Cc4ccc(OC)cc4)ccc31)[C@H](C(=O)Nc1nc3ccccc3s1)[C@H]1C(=O)O[C@H](c3ccccc3)[C@H](c3ccccc3)N1[C@@H]2c1ccccc1OCCO | 3.56
C=C(COC)/C(=C/C[C@H](OC(=O)c1ccncc1)c1ccc(OCCO)cc1)c1cc(C(=O)OC)ccc1OC | -4.65
COc1ccc([Si](C)(C)[C@H]2[C@H](CCO)O[C@@]3(C(=O)N(Cc4ccccc4)c4ccc(N(C=O)c5ccccc5)cc43)[C@@H]2C)cc1 | -0.799
C=CC[C@]1(C(=O)OC)N=C(c2ccc(OCCCO)cc2)O[C@H]1c1ccccc1N=[N+]=[N-] | -3.31
COc1ccccc1CN1C(=O)c2ccccc2[C@](Cc2ccccc2I)(C(=O)NCCCN(C)C)[C@@H]1c1ccc(CO)cc1 | 1.61
CC1CC/C=C\[C@H]2OC34C=CCN(c5ccc(Cl)cc5)C(=O)[C@H]3N(CCCO)C(=O)[C@]4(C)C2C(=O)O1 (stereo not given in full) | -4.75
CC[C@H](C)C(=O)O[C@H]1CC[C@]2(C)C3=C(CCC2C1(C)C)[C@]1(C)CC[C@H]([C@H](C)CCCC(C)C)[C@@]1(C)CC3 (stereo not given in full) | -1.34
CCOC(=O)C[C@H]1[C@H](OC(=O)c2cc3ccccc3oc2=O)[C@@H](NC(=O)C2CCCCC2)c2cc(OCCCO)ccc2N1C(=O)Cc1ccc(OC)cc1 | -4.22
CC(C)C(=C=CC[C@@H](O)c1cccc(OCCO)c1)CCO | -1.53
C=C(COC)/C(=C/C[C@H](OC(=O)c1ccncc1)c1cccc(OCCO)c1)c1cnc2ccccc2c1 | -4.94
CC(C)CNC(=O)[C@@H]1c2ccccc2C(=O)N(Cc2ccccc2)[C@H]1c1ccc(CO)cc1 | -1.68
C=C(COC)C(=O)CC[C@@H](OC(C)=O)c1ccc(OCCO)cc1 | -4.63
CCCCC(=C=CC[C@H](O)c1ccc(OCCO)cc1)C[C@H](O)c1ccccn1 | -5.18
CC(C)c1ccc(NN2C(C(O)C(C)C)C=CC3C(=O)N(c4ccccc4)C(=O)C32)cc1 (stereo not given) | -1.26
COCCOC(=O)N1C(=O)[C@@]2(c3cc(C#CC4=CCCCC4)ccc31)[C@H](C(=O)N1CCN(c3ncccn3)CC1)[C@H]1C(=O)O[C@H](c3ccccc3)[C@H](c3ccccc3)N1[C@@H]2c1ccccc1OCCO | 2.82
CC(C)C(=C=CC[C@@H](O)c1ccccc1OCCO)C[C@@H](O)c1cc(Cl)cc(Cl)c1O | -3.09
COc1ccc(C(O)C2C=CC3C(=O)N(C)C(=O)C3N2Nc2ccc([N+](=O)[O-])cc2[N+](=O)[O-])cc1OCc1ccccc1 (stereo not given) | -2.98
